HER2 expr 66K – Her2 kinase expression inhibition; hit rate 0.69% among 65,000; P04626; SKBR-3 HER2 protein level, AlphaScreen, 18-24 h; stronger effect = lower value; HER2 level % of control, % at 10 µM; AID 645;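 active means HER2 level under 5% of the carrier-only control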;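 further: 100% = DMSO carrier and 0% = 500 nM PU-H71 HSP90 inhibitor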
Target sequence (P04626 whole entry, looked up): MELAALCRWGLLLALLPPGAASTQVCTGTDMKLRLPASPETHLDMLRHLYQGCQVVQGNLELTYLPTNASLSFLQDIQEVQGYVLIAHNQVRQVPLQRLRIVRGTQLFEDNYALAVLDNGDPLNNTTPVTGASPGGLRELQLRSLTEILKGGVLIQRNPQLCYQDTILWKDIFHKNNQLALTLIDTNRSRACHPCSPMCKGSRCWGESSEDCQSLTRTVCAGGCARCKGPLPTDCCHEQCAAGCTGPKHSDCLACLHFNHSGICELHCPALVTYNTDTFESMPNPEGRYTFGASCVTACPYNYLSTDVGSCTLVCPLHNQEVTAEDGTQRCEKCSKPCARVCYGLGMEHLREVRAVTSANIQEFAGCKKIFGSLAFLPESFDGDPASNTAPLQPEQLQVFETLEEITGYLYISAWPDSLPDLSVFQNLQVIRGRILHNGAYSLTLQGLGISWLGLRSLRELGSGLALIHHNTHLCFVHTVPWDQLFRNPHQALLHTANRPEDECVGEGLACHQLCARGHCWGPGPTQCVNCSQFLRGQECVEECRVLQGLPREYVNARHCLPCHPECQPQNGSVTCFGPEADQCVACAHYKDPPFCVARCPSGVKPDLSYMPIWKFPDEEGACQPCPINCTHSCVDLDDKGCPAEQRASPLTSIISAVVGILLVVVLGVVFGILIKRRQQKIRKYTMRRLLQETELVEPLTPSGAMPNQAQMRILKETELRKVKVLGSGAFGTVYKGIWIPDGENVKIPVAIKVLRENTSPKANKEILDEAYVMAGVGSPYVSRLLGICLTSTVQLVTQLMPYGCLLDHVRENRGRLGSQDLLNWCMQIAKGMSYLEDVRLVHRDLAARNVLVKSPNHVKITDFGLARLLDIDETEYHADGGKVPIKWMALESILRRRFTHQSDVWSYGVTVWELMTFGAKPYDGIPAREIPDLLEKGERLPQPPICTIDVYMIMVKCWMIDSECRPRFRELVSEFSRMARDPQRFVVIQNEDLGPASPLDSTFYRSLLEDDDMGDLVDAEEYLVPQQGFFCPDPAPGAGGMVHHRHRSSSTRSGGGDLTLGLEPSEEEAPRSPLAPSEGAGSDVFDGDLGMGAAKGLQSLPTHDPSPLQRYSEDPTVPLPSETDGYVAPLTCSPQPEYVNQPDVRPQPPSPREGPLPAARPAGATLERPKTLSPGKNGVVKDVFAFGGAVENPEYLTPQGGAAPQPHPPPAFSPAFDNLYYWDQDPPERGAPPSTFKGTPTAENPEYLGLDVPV
Jurkat tox 60K – reduces viability or proliferation of Jurkat cells; Jurkat E6.1 viability, ATP luminescence, 48 h; inhibition, % at 4 µM; hit rate 1.2% among 56,000; AID 463;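 active means inhibition above the mean inhibition of all tested compounds plus 3 SD, cut at about 28% in these data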
SKBR3 24h inh – SK-BR-3 proliferation inhibitors; SK-BR-3 viability, CellTiter-Glo ATP luminescence, 24 h; stronger effect = lower value; viability, % at 10 µM; hit rate 0.47% among 41,000; AID 847;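 active means viability at or below the median of all test compounds minus 3 SD, in both replicates if run twice, cut at about 45% in these data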;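 further: 100% = median untreated cell wells and 0% = median positive control drug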
The depositor's hits bear a star; . = no result shown. Sampled rows, rich in hits. Any-hit rate of the full collection: about 1.9%.

SMILES	HER2 expr 66K	Jurkat tox 60K	SKBR3 24h inh
CC(C)CCOc1ccc(Cl)cc1CN1CCOCC1	151	.	84
N#CCSc1nc2cc(C(=O)N3CCCC3)ccc2c(=O)n1Cc1ccccc1	155	4	91
COc1ccc(C2NC(=O)NC3=C2CCc2ccccc23)cc1 (stereo unspecified)	34	72*	78
CCOC(=O)CSc1nnc([C@H](Cc2ccccc2)NC(=O)OC(C)(C)C)o1	79	-3	112
Cc1nnc(SCC(=O)N2c3ccccc3Sc3ccccc32)n1N	108	1	109
CCOc1ccc(-c2cc(C(=O)N3CCN(C)CC3)c3ccccc3n2)cc1	124	-1	.
COc1cc(OC)cc(-c2nnc(SCC(=O)N(C(C)C)C(C)C)o2)c1	132	0	39*
Nc1nnnn1/N=C/C=C/c1ccccc1	84	-3	90
COc1ccccc1-n1c(SCC(=O)N2CCCC2)nc2cccnc21	86	0	90
O=C(CN1C(=O)C2C3C=CC(C3)C2C1=O)NCCN1CCCc2ccccc21 (stereo unspecified)	120	1	102
Cc1cc(NC(=O)CCCS(=O)(=O)c2nc(-c3cccs3)cc(C(F)(F)F)n2)no1	-16*	100*	37*
C=CCn1cnc2c(c1=O)c1nc3ccccc3nc1n2/N=C/c1cc(OC)c(OC)c(OC)c1	-25*	2	82
CCOC(=O)C1=C(N)n2c(s/c(=C\c3cccnc3)c2=O)=C(C(=O)OCC)C1c1cccnc1 (stereo unspecified)	99	0	109
Cc1cccc(N2CCN(C(=O)c3ccc(Cl)c(S(=O)(=O)NCc4ccco4)c3)CC2)c1C	58	84*	.
CC(=O)NCc1ccc(C(=O)CSc2nnc(-c3ccncc3)n2Cc2ccccc2)o1	204	-2	.
CCc1c(C)nc2ncnn2c1NCCc1ccc(OC)cc1	75	93*	.
CC(CNS(=O)(=O)c1cc(Cl)ccc1Cl)CN(C)C (stereo unspecified)	80	4	96
O=C(C1COc2ccccc2O1)N1CCc2ccccc21 (stereo unspecified)	183	1	.
COCCNC(=O)CN(C(=O)Cn1nnc2ccccc21)c1ccccc1	103	11	84
O=C(Nc1nnc(-c2cccs2)o1)c1cccc(C(F)(F)F)c1	48	64*	.
Oc1ccc(N=Cc2ccc(O)c(O)c2)cc1	73	34*	.
Cc1cc(O)c(C(C)C)cc1NS(=O)(=O)c1ccccc1	128	0	96
CCOC(=O)C1CCCN(C(=O)c2ccc(OCC)cc2)C1 (stereo unspecified)	95	2	.
Nc1ccc(N2CCCCCC2)cc1	30	37*	71
Cc1c(C(=O)OCCOC(C)C)[nH]c2c1C(=O)CC(C)(C)C2	63	1	.
SMILES	HER2 expr 66K	Jurkat tox 60K	SKBR3 24h inh
O=C(O)c1ccc(COCC(F)(F)C(F)F)o1	114	.	125
Cc1cc(=O)oc2cc(OCC(=O)N3c4ccccc4CC3C)ccc12 (stereo unspecified)	72	72*	75
COC(=O)c1cc2oc3ccccc3c2n1CC(=O)Nc1ccccc1OC	78	9	.
O=C1NC(c2ccncc2)Nc2ccccc21 (stereo unspecified)	70	7	71
Nc1ccc(Cl)cc1/C(=N/O)c1ccccc1	84	.	97
CC(=O)Nc1ccc(S(=O)(=O)N2CCN(c3cc(C)nc4ccccc34)CC2)cc1	90	4	.
CCn1c2ccccc2c2cc(Nc3cc(C)nc4ncnn34)ccc21	61	99*	.
Cc1sc(NC(=O)CSc2nc(N)n(CC(=O)c3ccccc3)n2)c(C#N)c1C	96	1	100
COc1cc2c(=O)n(Cc3ccco3)c(=O)n(CC(=O)c3cccc(Br)c3)c2cc1OC	34	0	42*
CC(C)(C)OC(=O)N[C@@H](Cc1ccccc1)c1nnc(S(=O)(=O)Cc2cccc(F)c2)o1	-16*	20	127
CCOc1ccccc1NC(=O)c1cccc(NC(=O)c2ccco2)c1	94	81*	95
O=C(c1c(Cl)cccc1Cl)N1CCN(c2ccccn2)CC1	82	4	81
C=C(C)COc1ccc(-c2[nH]ncc2-c2ccccc2OC)c(O)c1	64	12	91
CCCN(CCC)S(=O)(=O)c1cc(Br)cc2c1N(C(=O)CC)CC2	.	.	95
CSCCOC(=O)c1[nH]c2c(c1C)C(=O)CC(c1ccco1)C2 (stereo unspecified)	38	85*	.
Cc1[nH]c(=O)[nH]c(=O)c1CSc1nnc([C@@H](NC(=O)OC(C)(C)C)C(C)C)o1	109	-8	82
COC(=O)c1cccc(CSc2nnc(-c3ccco3)n2-c2ccccc2)c1	109	12	35*
c1ccc2c(CCNc3ncnc4nc[nH]c34)c[nH]c2c1	73	88*	.
Cc1cc(NC(=O)CSc2nc(-c3ccco3)cc(C(F)(F)F)n2)n(-c2ccccc2)n1	31	33*	86
c1ccc(CCNc2ncnc3nc[nH]c23)cc1	82	-1	94
CC(=O)NC(c1ccco1)c1ccc2cccnc2c1O (stereo unspecified)	45	74*	.
COc1ccc(C2C=C(c3ccc(Br)s3)Nc3ncnn32)cc1OC (stereo unspecified)	58	13	79
O=C(COc1ccccc1)NCC(c1cccs1)N1CCOCC1 (stereo unspecified)	88	.	.
O=C(CCN1C(=O)C2CC=C(Cl)CC2C1=O)Nc1ccccc1O (stereo unspecified)	85	2	101
NS(=O)(=O)c1ccc(NC(=O)CSC2=NC(=O)C(c3ccccc3)C(=O)N2)cc1 (stereo unspecified)	94	0	.
SMILES	HER2 expr 66K	Jurkat tox 60K	SKBR3 24h inh
Cn1cnc2c1c(=O)[nH]c(=O)n2C	-18*	.	94
O=C(NCCCN1CCCC1=O)c1ccc(Cl)c(NS(=O)(=O)c2ccc(F)cc2)c1	100	8	.
Cc1ccc(S(=O)(=O)Cn2nnnc2CN2CCCC3(CCCCC3)C2)cc1	106	0	80
COc1ccc(-c2cc(C(F)(F)F)nc(SCCC(=O)Nc3cc(C)on3)n2)cc1	124	4	72
CCOC(=O)c1ccc(N2C(=O)CC(NC3CCN(C(=O)c4cccc(Cl)c4)CC3)C2=O)cc1 (stereo unspecified)	91	4	113
Oc1c(Cl)cc(Cl)cc1CNc1ccc(Br)cn1	132	.	83
CC(=O)c1c(C)[nH]c(C(=O)OCCCCN2C(=O)c3ccccc3C2=O)c1C	86	67*	.
COc1ccc(CCN(C)CCCC(C#N)(c2ccc(OC)c(OC)c2)C(C)C)cc1OC (stereo unspecified)	114	.	84
O=C(CCCCCn1c(=S)[nH]c2cc3c(cc2c1=O)OCO3)N1CCN(Cc2ccccc2)CC1	56	.	.
Nc1nonc1-c1nc2ccccc2n1Cc1ccccc1	51	89*	89
CCOc1ccc2nc(N3CCC(C(=O)N4CCN(c5ncccn5)CC4)CC3)sc2c1	100	-3	.
O=C(CN1CCOCC1)Nc1nc(-c2ccc3c(c2)CCN3S(=O)(=O)c2ccccc2)cs1	75	4	69
